In PubChem BioAssay AID624483 (NMMLSC, 2012):
Screen size: about 360,000 compounds; about 11,000 (3.1%) were called active. Roughly 2% stayed inconclusive and do not appear here. For the sample, actives were picked, then their nearest neighbours and some compounds at random. Unmarked numbers belong to inactive results. Cut-off read from the data, not from the text of the source: active = fluorescence intensity above about 16000; inconclusive = no clear call, values can overlap the other calls; inactive = below that.

Assay: counter-screen for toxin protease inhibitors: compound fluorescence, primary screen, artefact control for toxin protease inhibitor project, biochemical, multiplex microsphere, HTS (AID 624483)
Settings: compound autofluorescence counterscreen, microsphere flow cytometry; hits give high values

Structure (SMILES) | fluorescence intensity
COc1ccc([N+](=O)[O-])cc1N(CC(O)Cn1nnc2ccccc21)S(=O)(=O)c1ccc(C)cc1 (stereo unspecified) | 17900 (active)
Nc1c(C(=O)OCC(=O)Nc2ccc(OC(F)F)cc2)[nH]c(=O)[nH]c1=O | 3380
O=C(COC(=O)/C=C/c1ccc(OC(F)F)cc1)NC1CCCCC1 | 5950
CC1Oc2ccccc2N(Cc2cccnc2)C1=O (stereo unspecified) | 22000 (active)
CCOC(=O)c1cc(NC(=O)c2cccnc2)ccn1 | 3490
COc1cccc(CNC(=O)C2CC(=O)N(C3CCCCCCC3)C2)c1 (stereo unspecified) | 5720
CC(C)CCOc1ccc(C(=O)Nc2cc(S(=O)(=O)N3CCOCC3)ccc2N2CCOCC2)cc1 | 3010
CCCCCc1c(-c2cccc(Br)c2)ncn1CCc1ccccc1OC | 5900
O=c1cc(CN2CCCCCCC2)c2c(ccc3ccccc32)o1 | 5650
CCCCCCN1CCN(C2CN(Cc3cn(Cc4ccc(F)cc4)nn3)S(=O)(=O)C2)CC1 (stereo unspecified) | 6160
CCCCNC(=O)CCNC(=O)c1ccc(C(C)(C)C)cc1 | 20300 (active)
O=C(O)c1ccccc1Cc1ccc(F)c2ccccc12 | 3460
CCOC(=O)C1(CCOC)CCN(Cc2ccc(C(=O)OC)cc2)CC1 | 4510
COc1ccc(Cn2c(=S)[nH]c3cc(C(=O)NCCCN4CCOCC4)ccc3c2=O)cc1 | 5500
Cc1ccc(F)c(S(=O)(=O)NC(=O)C2(C)CCN2C(=O)CCc2cccs2)c1 (stereo unspecified) | 3440
COc1ccc(-c2coc3c(C(=O)NC(C)C)cccc23)c(C)c1 | 3850
O=C(c1ccc2c(c1)OCO2)N1CCN(C(=O)c2ccco2)CC1 | 20500 (active)
COc1cccc(NC(=O)CCNS(=O)(=O)c2ccc3c(c2)oc(=O)n3C)c1 | 4240
COc1ccc(NC(=O)C2(C)Cc3c(-c4cccc(NC(C)=O)c4)ccnc3O2)cc1OC (stereo unspecified) | 3020
CCOc1cc2[nH]c(=O)n(Cc3ccc(C(=O)NCCCN4CCCC4=O)cc3)c(=O)c2cc1OCC | 4740
COCCn1c(CN(Cc2ccccc2)Cc2ccccc2)nc2c1c(=O)n(C)c(=O)n2C | 5270
Cc1ccc(S(=O)(=O)NCC(C)NS(C)(=O)=O)cc1 (stereo unspecified) | 17300 (active)
CC(=O)Nc1cccc(NC(=O)CSc2nccn2Cc2ccc(F)cc2)c1 | 6150
O=C1NC(c2ccccc2)Oc2ccccc21 (stereo unspecified) | 3320

Structure (SMILES) | fluorescence intensity
C=CCNC(=O)c1ccccc1SCc1c(C)noc1C | 5700
COc1ccc(/C=N/Nc2nc(-c3ccc(C)cc3)c(C#N)c(=O)[nH]2)cc1 | 3690
CCC(C)(C)C1CCC(=NNC(=O)c2ccc(Br)o2)CC1 (stereo unspecified) | 2520
C=CCNC(=O)c1cc2nc(C3CC3)cc(C(F)F)n2n1 | 17500 (active)
CCOC(=O)C1=C(CN2CCc3ccccc32)NC(=O)NC1c1cccc([N+](=O)[O-])c1 (stereo unspecified) | 15000
CCCCN(C1CCS(=O)(=O)C1)S(=O)(=O)c1ccc(C(C)C)cc1 (stereo unspecified) | 5460
CCc1nc2c(OCc3ccc(F)c(F)c3)cccn2c1N(C)C(=O)c1ccco1 | 3900
O=C1CCc2cc(S(=O)(=O)N3CCC(C(=O)NCc4ccccc4Cl)CC3)ccc2N1 | 5010
CCOC(=O)C1=C(CSc2nccn2C)NC(=O)NC1c1ccc(OC)cc1 (stereo unspecified) | 24300 (active)
O=C(COC(=O)CCc1ccc(S(=O)(=O)N2CCOCC2)cc1)Nc1cccc(Cl)c1 | 4250
OC[C@@H]1CN(Cc2ccc(F)cc2)C[C@H](n2cnc3c(NC4CCCC4)ncnc32)O1 | 3760
Nc1c(N(Cc2ccco2)C(=O)c2cccc(F)c2)c(=O)[nH]c(=O)n1Cc1ccccc1 | 6060
CC1(C)CC(=O)C=C(NCCCN2CCCC2=O)C1 | 10600
O=c1c([N+](=O)[O-])cc(C(F)(F)F)cn1Cc1cccc(Cl)c1 | 22600 (active)
Cc1csc(=O)n1CCC(=O)OCC(=O)NNC(=O)c1ccc(Br)cc1 | 3030
O=C(Nc1ccc(-c2nnc(-c3ccccc3)o2)cc1)C1CCCO1 (stereo unspecified) | 23500 (active)
O=C(N1CCOCC1)N(Cc1ccccc1)c1ccccn1 | 3710
COc1cc(OC)cc(-c2nc3nc(C)c(CCC(=O)NCc4ccco4)c(C)n3n2)c1 | 21000 (active)
Clc1ccc(CSc2nnc3c(n2)[nH]c2ccccc23)cc1 | 3690
OC(c1nc2ccc(F)cc2[nH]1)C(O)c1nc2ccc(F)cc2[nH]1 (stereo unspecified) | 3790
COCCNC(=O)c1ccc(S(=O)(=O)c2ccc(Cl)cc2)c(NC(C)=O)c1 | 3030
Cc1ccccc1S(=O)(=O)NC(=O)C1(C)CCN1C(=O)C1(c2ccccc2)CCCC1 (stereo unspecified) | 2830
COc1ccc(C(=O)Nc2nc(-c3ccc(S(=O)(=O)N4CCOCC4)cc3)cs2)cc1 | 20400 (active)
CC(C)Oc1ccc(/C=N/NC(=O)c2nnn(-c3nonc3N)c2CN(C)C2CCCCC2)cc1 | 6000

Structure (SMILES) | fluorescence intensity
CNN/C(N=Cc1ccc([N+](=O)[O-])s1)=N\S(=O)(=O)c1cc(C)c(Cl)cc1SCc1ccccc1 | 3540
COc1ccc(NC(=O)C2=C(C)NC(=O)NC2c2ccccc2[N+](=O)[O-])cc1 (stereo unspecified) | 4060
CCCOc1ccc(F)cc1-c1cc(C(=O)Nc2ccc(F)cc2)[nH]n1 | 3520
CCOc1ccc(-c2noc(CCC(=O)NC3CCCC3)n2)cc1OC | 4230
Oc1cc2c(cc1CN1CCN(c3ccccc3)CC1)OCO2 | 5830
N[C@@H](Cc1ccccc1)C(=O)N1CCOCC1 | 3920
Cc1cccc2cc(CN(C(=O)c3cccs3)c3ccccc3)c(=O)[nH]c12 | 2690
CN1CCN(c2ccc([N+](=O)[O-])c(Sc3nc4ccccc4[nH]3)c2)CC1 | 16500 (active)
Cc1nn(-c2ccccc2)c(Cl)c1C(=O)Nc1ccccc1 | 20900 (active)
O=C(c1cc(S(=O)(=O)N2CCOCC2)ccc1Cl)N1CCOCC1 | 5390
Cc1cccc(NC(=O)CSc2nnc(CCNC(=O)OC(C)(C)C)o2)c1C | 3990
CCOC(=O)CN1CCC(c2ccccc2)CC1 | 2610
COC(=O)c1ccccc1NC(=O)C1CCN(S(=O)(=O)c2cc(OC)ccc2OC)CC1 | 16400 (active)
CN(C)Cc1c(O)ccc2occ(C(O)c3ccccc3)c12 (stereo unspecified) | 2380
O=C(NCc1ccccc1)C1c2ccccc2OCC(=O)N1C1CC1 (stereo unspecified) | 5460
CC(C)(C)C(=O)N(Cc1ccccc1)c1ccccn1 | 4430
CC1CC(=NNC(=O)C2COc3ccccc3O2)CC(C)(C)C1 (stereo unspecified) | 4030
Cc1cc2nc(-c3ccco3)c(Cc3cccc(F)c3)n2c(C)c1Br | 5860
Cc1ccc(-n2nc3cc(Cl)c(NC(=O)c4ccco4)cc3n2)cc1 | 20600 (active)
Cc1c(C(=O)NNC(=O)c2ccncc2)oc2ccccc12 | 6810
Cc1cccc(C)c1-n1nnnc1C1(C)CCC(=O)N1CCOc1ccccc1 (stereo unspecified) | 6150
CCOC(=O)c1c(C)c(C(=O)NCCc2ccc(S(N)(=O)=O)cc2)c(C)n1CC | 22600 (active)
COc1ccc(-c2ccc(Nc3ccc(S(=O)(=O)N4CCCC4)cc3)nn2)cc1OC | 22500 (active)
O=C(NCCc1csc(-c2ccccc2)n1)c1ccccc1F | 3720

Structure (SMILES) | fluorescence intensity
CN(C)/C=C(\C#N)C(=O)c1cccnc1Oc1cccc(F)c1 | 15200
CCOCCC(=O)Nc1ccc2c(c1)c(=O)n(C)n2-c1ccc2ccccc2c1 | 4100
CCOP(=O)(OCC)C(Cc1ccccc1)N=C(c1ccccc1)c1ccccc1 (stereo unspecified) | 5750
Cc1c(C#N)c2ncn(CC#N)c(=O)c2n1-c1ccccc1 | 2670
CC1=C(C(=O)N2CCOCC2)CC(CC(=O)NCCCN(C)C)C(=O)N1Cc1ccc(C(C)(C)C)cc1 (stereo unspecified) | 5880
O=C1c2ccccc2C(=O)N1c1ccccc1S(=O)C(F)(F)F (stereo unspecified) | 2440
COc1ccc(C(=O)Nc2cc(S(=O)(=O)N3CCCC3)ccc2Cl)cc1 | 3660
COc1ccc(C(=O)NC(=S)Nc2ccccc2N2CCN(S(C)(=O)=O)CC2)cc1OC | 22100 (active)
CC/C(C)=N/Nc1nc2sc3c(c2c(=O)[nH]1)CC(C)(C)OC3 | 3170
Cc1noc(C)c1COc1cccc(C(=O)Nc2cccnc2)c1 | 4200
Cc1cc(=O)oc2cc(NC(=O)C(C)Oc3ccccc3)ccc12 (stereo unspecified) | 5330
CC(=O)N1CCC(N(C(=O)Nc2ccc(Cl)cc2)C(C)C)CC1 | 4610
CCCNC(=O)C1(C)CCN(Cc2csc(-c3ccc(Cl)cc3)n2)C1 (stereo unspecified) | 3720
O=C(NCc1ccccc1Cl)c1csc([C@@H]2O[C@H](CO)[C@@H](O)[C@H]2O)n1 | 3690
CCc1cc(Br)ccc1NC(=O)C1CCCO1 (stereo unspecified) | 10900
Cc1noc(C)c1-c1ccc(C(=O)NCc2ccncc2)c2occc12 | 3470
O=C(CCN1C(=O)c2ccccc2C1=O)C1=NN[C@@H]2C(=O)N(c3ccc(F)cc3)C(=O)[C@H]12 | 2580
COc1ccc2c(c1OC)C(=O)OC2Nc1nc(-c2ccccc2)cs1 (stereo unspecified) | 2960
N#C/C(=C/c1cccc([N+](=O)[O-])c1)c1nnc2n1CCCCC2 | 1990
O=C(Nc1cccnc1)c1noc2c1CCCCC2 | 24400 (active)
Cc1nnc(SCC(=O)Nc2ccc(S(=O)(=O)Nc3ccc(Cl)nn3)cc2)s1 | 5340
O=C(c1cccc(Br)c1)N1CCN(C2=NS(=O)(=O)c3ccccc32)CC1 | 5480
O=C(CN1CCN(C(=O)c2ccco2)CC1)Nc1ccc2c(c1)OCO2 | 2540
O=c1c2ccccc2nnn1CSc1nnnn1-c1ccccc1 | 16800 (active)
